The subject of one assay is CRL-7250. As to the kind of experiment: Cytotoxic Profiling of Annotated Libraries Using Quantitative High-Throughput Screening (AID 1296008). Further: potency means the concentration at half of the fitted maximal effect. On max response: on the % scale 0 is the no-effect control and ±100 the full control effect. The conditions noted are these: Five cell lines viability, CellTiter-Glo ATP luminescence, 48-72 h; max response: hits give low values. Summed up:
(§1)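 Compounds were pin-transferred onto cells and incubated 48 or 72 hr at 37 degree Celsius, 95% humidity. CellTiter-Glo was added, plates sat 10 min at room temperature, then ATP-coupled luminescence was imaged as the viability read-out.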

The test system of another assay is HEK293. Described as above. As to conditions: Five cell lines viability, CellTiter-Glo ATP luminescence, 48-72 h; max response: hits give low values. The essentials: as §1
Assay [1] has as its system HaCat. The description is as above. As to conditions: Five cell lines viability, CellTiter-Glo ATP luminescence, 48-72 h; max response: hits give low values. Summed up: as §1
The next assay has as its system KB-3-1. Described as above. As to conditions: Five cell lines viability, CellTiter-Glo ATP luminescence, 48-72 h; max response: hits give low values. The essentials:
as §1

The next assay has as its system NIH3T3. The assay is described as above. As to conditions: Five cell lines viability, CellTiter-Glo ATP luminescence, 48-72 h; max response: hits give low values. Summed up:
as §1

Assay [2] deals with HACAT. As to the kind of experiment: qHTS assay to identify novel small-molecules to repurpose for Merkel cell carcinoma treatment (AID 1296009). As to conditions: MCC and control cell lines, CellTiter-Glo viability, 72 h; series mostly up to 44.8 µM. Summed up: (§2)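 Viability readout: ATP luminescence (CellTiter-Glo) after 72 hr drug exposure at 37 degree celsius. Dose-response format was 8 points for NPC and 11 points for MIPE; data normalized to in-plate controls.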

In the next assay the test system is HEK293T. The assay is described as above. As to conditions: MCC and control cell lines, CellTiter-Glo viability, 72 h; at 44.8 µM (top of the series) unless noted. The essentials: as §2

Inconclusive results are not listed. Values without a mark were called inactive. Calls of active or inactive are those of the source. The call rests on the fitted dose curve; in most records, active means well fitted inhibition curve with a large enough effect; inconclusive means small, poorly fitted or top-dose-only effect; inactive means flat fitted curve, though single readings scatter.
Further: nearly all actives have a fitted effect of over 60% in size.

In the case of `[N-]=[N+]=N[C@]1(CO)O[C@@H](n2ccc(=O)[nH]c2=O)[C@@H](O)[C@@H]1O`, the max response in the assay on CRL-7250 was 0.828%; in the assay on HEK293, -4.49%; in the assay on HaCat [1], 4.64%; with NIH3T3 it was -4.26%. Further, the outcome with KB-3-1 was inactive.

Consider `COC(=O)C[C@H]1[C@]2(C)C3=C(C)[C@H](c4ccoc4)C[C@H]3O[C@@H]2[C@H](OC(C)=O)C2[C@](C)(C(=O)OC)C=CC(=O)[C@@]21C` (some centres undefined), for which the max response in the assay with CRL-7250 is 0.289%; in the assay with HEK293, -6.04%; in the assay with HaCat [1] it was -0.0032%; in the assay with KB-3-1, 1.1%; with NIH3T3 it was 4.56%.

Consider `CC(C)S(=O)(=O)N[C@H]1CCOC[C@@H]1c1ccc(-c2ccc(C#N)s2)cc1`, for which the result in the assay with CRL-7250, in the assay on HaCat [1] and in the assay with KB-3-1 was inactive. In addition, the max response with HEK293 was -111%; with NIH3T3, -6.39%. Further, in the assay on HACAT [2], the Potency entry was “inactive”.

Turning to `c1ccc(-c2csc(N3CCOCC3)n2)cc1`, the figures for the max response in the assay on CRL-7250, in the assay with HaCat [1] and with KB-3-1 were 1.19%, -7.34% and 8.26%, respectively. In addition, the result in the assay on HEK293 and with HEK293T was inactive.

For the compound `O=C1C=CC2OC(c3ccccc3)C(O)C2O1` (centres undefined), the max response was -15.8% in the assay with CRL-7250 and -14.2% with KB-3-1. For the same compound, in the assay on HEK293, the Potency is 23.1 µM (active). Further, in the assay on HaCat [1], the outcome was inactive. The Potency entry with HACAT [2] is “inactive”.

Regarding `O=C(Nc1c(-c2cccs2)nc2ccccn12)c1ccc(Cl)cc1`, the outcome in the assay on CRL-7250, in the assay with HaCat [1] and with KB-3-1 was inactive. Also, the figures for the max response in the assay with HEK293 and with NIH3T3 were -117% and -0.375%, respectively. Further, the Potency entry with HACAT [2] is “inactive”.

With `Cc1cc(NC(=O)Nc2ccc(F)c(F)c2)n(-c2ccccc2)n1`, the max response was 4.98% in the assay on CRL-7250, -2.17% in the assay on HEK293, 4.72% in the assay on KB-3-1 and -11% in the assay with NIH3T3. Moreover, the result in the assay with HaCat [1] was inactive. Also, the Potency entry in the assay with HACAT [2] is “inactive”.

As for `COC1/C=C/C(C)(O)C(SCC(N)C(=O)O)CC(=O)OC(C)C(C)CC/C=C/1C` (centres undefined), the max response in the assay with CRL-7250 is 1.64%; with KB-3-1 it was 0.268%. Also, the result in the assay on HEK293 and in the assay on HaCat [1] was inactive. Besides, the outcome in the assay with HEK293T is “inactive [at 17.4 µM]”.

On to `C[C@@H]1CCC2C(C)(C)[C@H](O)CC[C@]2(C)[C@@]12Cc1c(O)cc3c(c1O2)CN([C@@H](CCC(=O)O)C(=O)O)C3=O` (some centres undefined), for which the result in the assay on CRL-7250, in the assay with HEK293 and in the assay with HaCat [1] was inactive. Moreover, the max response in the assay with KB-3-1 was 6.48%. Further, in the assay on HACAT [2], the Potency result was “inactive”. Also, the outcome in the assay with HEK293T was “inactive [at 17.4 µM]”.

Consider `COc1ccc(N(C)c2nc(C)nc3ccccc23)cc1`, for which the results for the Potency in the assay on CRL-7250, with HEK293 and in the assay with KB-3-1 were 0.0103 µM (active), 0.0073 µM (active) and 0.0052 µM (active), respectively. For the same compound, the outcome in the assay with HaCat [1] was inactive. In addition, the Potency entry in the assay with HACAT [2] is “inactive”.

For `CCNC(=O)Nc1ncc(-c2cc(-c3c(C)cc(OC)cc3C)nc(-c3cnccn3)n2)s1`, the values for the max response with CRL-7250 and in the assay with KB-3-1 were -11.4% and 1.64%, respectively. The outcome with HEK293, in the assay on HaCat [1] and with HEK293T was inactive. Besides, the Potency result in the assay on HACAT [2] is “inactive”.

As for `Nc1nc2c(ncn2[C@@H]2O[C@@H]3COP(=O)(O)O[C@H]3[C@H]2O)c(=O)[nH]1`, the max response in the assay on CRL-7250 was -1.98%; with HEK293, -4.75%. Further, the call in the assay on HaCat [1] and in the assay on KB-3-1 was inactive. Moreover, in the assay with HACAT [2], the Potency result is “inactive”.

With `CC1CCCCN1S(=O)(=O)c1ccc(N2CCCC2=O)cc1` (centres undefined), the max response was -8.63% in the assay on CRL-7250, -10.9% with HaCat [1] and -2.83% in the assay with KB-3-1. Further, the result in the assay on HEK293 and with HEK293T was inactive.

For the compound `CS(=O)(=O)NCC1CCC(Nc2nc3c(s2)CCSc2ccccc2-3)CC1` (centres undefined), the max response in the assay on CRL-7250 was -26.8%; in the assay with KB-3-1 it was -22.2%. Further, the Potency in the assay on HEK293 is 14.6 µM (active). In addition, in the assay with HaCat [1], the compound was called inactive. For the same compound, the Potency entry in the assay with HACAT [2] is “inactive”.

Consider `COc1ncc2cc(C(=O)Nc3cc(C(=O)NCc4cccc(Cl)c4)ccc3Cl)c(=O)[nH]c2n1`, for which the compound was classed as inactive in the assay on CRL-7250 and with HaCat [1]. The max response in the assay on HEK293 was -14.6%; in the assay on NIH3T3 it was -0.237%. Also, in the assay on KB-3-1, the Potency was 4.11 µM (active). In addition, the Potency result with HACAT [2] was “inactive”.

As for `CC(=O)O[C@@H]1[C@@H](O)[C@H](O[C@H]2CC[C@]34C[C@]35CC[C@]3(C)[C@@H]([C@@]6(C)CC[C@@H](C(C)(C)O)O6)[C@@H](O)C[C@@]3(C)[C@@H]5C[C@H](O[C@@H]3O[C@H](CO)[C@@H](O)[C@H](O)[C@H]3O)[C@H]4C2(C)C)OC[C@H]1O`, the values for the max response in the assay on CRL-7250 and in the assay with HEK293 were 1.83% and -2.54%, respectively. Besides, the result with HaCat [1] and in the assay on KB-3-1 was inactive. Moreover, the Potency entry in the assay on HACAT [2] was “inactive”.

Regarding `CC1(C)CC[C@]2(C(=O)O[C@@H]3O[C@H](CO)[C@@H](O)[C@H](O)[C@H]3O)CC[C@]3(C)C(=CCC4[C@@]5(C)CC[C@H](O[C@@H]6O[C@H](C(=O)O)[C@@H](O)[C@H](O)[C@H]6O)C(C)(C)C5CC[C@]43C)C2C1` (some centres undefined), the max response is 0.241% with CRL-7250, -5.49% in the assay with HEK293, 6.58% in the assay on KB-3-1 and -3.14% in the assay on NIH3T3. The outcome in the assay on HaCat [1] was inactive. Besides, in the assay on HACAT [2], the outcome is “inactive [at 9.27 µM]”.

Turning to `Cc1ccc(C)c(OCCn2cc(C(=O)O)c3ccccc32)c1`, the max response in the assay with CRL-7250 is -3.65%; in the assay on HEK293, -0.983%; in the assay with KB-3-1 it was 3.13%; in the assay with NIH3T3 it was 4.52%. Moreover, the compound was called inactive in the assay on HaCat [1]. For the same compound, the Potency result in the assay on HACAT [2] is “inactive”.

As for `O=C(O)C1CN(Cc2ccc(-c3nc4cc(Cc5ccccc5F)ccc4s3)c(F)c2)C1`, the max response in the assay on CRL-7250 is 1.29%; in the assay with HEK293 it was -0.852%; in the assay on KB-3-1, -5.18%; with NIH3T3, 3.31%. Further, the compound was called inactive with HaCat [1]. Besides, the outcome in the assay with HACAT [2] was “inactive [at 9.27 µM]”.

The values are drawn from PubChem BioAssay (NCATS).
